IDH1 R132H inh = inhibitors of human mutant IDH1 R132H; IDH1-R132H enzyme, NADPH consumption, diaphorase/resazurin fluorescence; hit rate 0.093% among 390,000; O75874; Potency, µM (titrated, usually from 76.6 µM), without a hit: at the top dose activity change, negative = inhibition, usual class: inhibitors; AID 602179; note: potency is the fitted concentration of half-maximal effect; % is set by controls: 0 for no effect and ±100 for the full control effect; nearly all actives have a fitted effect of over 65% in size
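IDH1-R132H (0.5 ug/mL dispensed) in pH 7.5 Tris buffer was preincubated 30 min with compound, then given a substrate mix of 0.016 mM NADPH and 2 mM alpha-KG for 80 min at room temperature; remaining NADPH was read by diaphorase/resazurin fluorescence.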
IL2 activator = activates IL-2 in a cell-based reporter assay. IL-2 activation reporter assay, cell-based qHTS; stimulated with anti-CD3/CD4/CD28 beads; in transgenic mouse T cells. activation, % (series mostly up to about 46 µM). hit rate 0.065% among 360,000; in the data active = activation above about 50%; inconclusive = mostly about 30% to 49%; note: 0% is about no effect
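Readout is EGFP and DsRed signal by fluorescent plate cytometry after 18 h at 37 degrees C. Transgenic mouse T cells (750/well) received compound for 60 min before bead stimulation (anti-CD3, anti-CD4, anti-CD28); memory T cells served as non-tolerant control.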
TrxR1 substrate = substrates of rat thioredoxin reductase 1 | purified TrxR1 substrate turnover, NADPH consumption readout | hit rate 0.01% among 390,000 | Potency, µM (doses to about 114 µM), without a hit: at the highest dose activity change, negative = substrate turnover; note: potency is the fitted concentration of half-maximal effect; % is set by controls: 0 for no effect and ±100 for the full control effect; nearly all actives have a fitted effect of over 50% in size
Target sequence (O89049 whole entry, looked up): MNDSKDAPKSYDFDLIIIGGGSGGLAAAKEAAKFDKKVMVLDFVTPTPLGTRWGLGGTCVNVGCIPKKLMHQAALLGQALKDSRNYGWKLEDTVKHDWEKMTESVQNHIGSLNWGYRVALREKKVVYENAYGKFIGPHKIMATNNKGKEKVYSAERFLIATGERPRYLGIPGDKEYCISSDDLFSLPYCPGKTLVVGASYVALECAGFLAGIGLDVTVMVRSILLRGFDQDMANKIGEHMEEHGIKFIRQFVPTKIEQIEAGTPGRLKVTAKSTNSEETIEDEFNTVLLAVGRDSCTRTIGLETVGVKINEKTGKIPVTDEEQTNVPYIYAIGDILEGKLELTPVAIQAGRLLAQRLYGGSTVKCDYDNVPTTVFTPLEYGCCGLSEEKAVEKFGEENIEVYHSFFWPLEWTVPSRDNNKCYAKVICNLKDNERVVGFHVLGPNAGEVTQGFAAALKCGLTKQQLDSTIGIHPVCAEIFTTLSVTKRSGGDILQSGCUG
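Rat TrxR1, dispensed at 90 nM, was prereduced with 400 uM NADPH (final) for 5 min at ~22 deg C, then incubated with compound 15 min before 400 uM selenite. A first-read NADPH fluorescence drop versus no-compound background flagged substrates.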
BRCA1 expr act = increases BRCA1 expression. Potency, µM (highest dose often 46.1 µM), without a hit: at the highest dose activation, usual class: activators. MCF7-BRCA1-FFLuc reporter, luminescence, 48 h; response scale: scaled: vehicle 0%, 10 µM genistein 100%. hit rate 1.1% among 380,000; note: potency is the fitted concentration of half-maximal effect; nearly all actives have a fitted effect of over 80% in size
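Reporter cells (MCF7, BRCA1 promoter-firefly luciferase) received library compounds across a concentration series for 48 h. End-point luminescence was measured and concentration-effect curves derived after normalization.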
TrxR1 inh = rat TrxR1 inhibition. Potency, µM (top dose mostly 114 µM), inactives show at the highest dose activity change, negative = inhibition, usual class: inhibitors. hit rate 1% among 390,000. AID 588453. recombinant rTrxR1, NADPH fluorescence consumption, selenite substrate; note: potency is the fitted concentration of half-maximal effect; % is set by controls: 0 for no effect and ±100 for the full control effect; nearly all actives have a fitted effect of over 65% in size
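Rat TrxR1 (90 nM in the dispensed reagent) was pre-reduced with 400 uM NADPH for 5 min at room temperature, then incubated with compound for 15 min. After 400 uM selenite was added, NADPH fluorescence (Ex 340/Em 450 nm) was followed for 8 min.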
Giardia kill = kills Giardia lamblia. Giardia lamblia trophozoite viability. activity change, % at 7.66 µM, hits read low. hit rate 0.15% among 340,000. AID 540267; in the data active = activity change below about -80%; inconclusive = between about -30% and that limit;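 note: parasites exposed to compound for two days anaerobically before the ATP read; % is set by controls: 0 for no effect and ±100 for the full control effect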
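Each well holds 100 Giardia trophozoites and compound. After two days (48 hrs) at 37 deg C in anaerobic conditions, ATP is quantified by luminescence.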
Active calls of the source: *; i = inactive; ? = inconclusive; · = not tested or not shown; [ ] = dose if it differs, or a comment. A selection: hits, their analogues and other compounds. The true share with any hit is near 2.2%. Unless noted, calls come from the whole dose curve; as a rule, active = well fitted curve in the direction sought with a large enough effect; inconclusive = small, poorly fitted or top-dose-only effect, or another doubt; inactive = no such curve, though single readings can be large; an effect the other way counts as inactive or inconclusive.

SMILES | IDH1 R132H inh | IL2 activator | TrxR1 substrate | BRCA1 expr act | TrxR1 inh | Giardia kill
CCN1c2ccccc2-c2nc(SCC(=O)NCc3ccc(Cl)cc3)ncc2S1(=O)=O | -6% | · | 12%[57.1 µM] | · | 20%[57.1 µM] | ·
COc1ccc2cc(-c3cc(C(=O)O)c4ccccc4n3)ccc2c1 | 4% | 1 | 36% | -95% | -8% | -105*
COc1ccc(OC)c(CNC(=O)CCCn2nc(C)c3c(C)n(-c4ccc(C)cc4)nc3c2=O)c1 | -19% | · | -4% | · | 10% | ·
OC1=C(O)c2nc3cc(C(F)(F)F)ccc3nc21 | -1% | 0 | -5% | -14% | 2µM* | ?
O=C(O)C(Oc1ccc2cc(-c3ccc(Cl)cc3)c(=O)oc2c1)c1ccccc1 (configuration not stated) | 4% | 1 | i | 0% | 45µM* | 9
CCOC(=O)C(C)On1c(-c2cccc(Cl)c2)nc2ccc([N+](=O)[O-])cc21 (configuration not stated) | 8% | -1 | -9% | 38% | -8% | -2
COc1ccc(C2=CC3=C(Br)C(=O)C(C)(OC(=O)C4CCCC4)C(=O)C3=CO2)cc1 (configuration not stated) | -13% | -3 | 4% | 3% | ? | -11
CCOc1ccccc1CNc1ccc(O)cc1 | 19% | -1 | -7% | -59% | ? | -7
O=C1C=CC(=O)N1CCNc1ncc(C(F)(F)F)cc1Cl | 5% | -4 | -7% | -38% | 2µM* | -2
O=C1NC2CCCCC2C(=O)N1OS(=O)(=O)c1ccccc1 (configuration not stated) | 3% | -1 | -2%[57.1 µM] | -34% | 3.5µM* | 0
O=c1c2ccccc2nnn1COc1cccc2ccccc12 | -1% | 0 | 4% | 8.9µM* | 17% | 32
CC(C)Cn1c(N)c(C(=O)COC(=O)c2cc(-c3ccco3)nc3ccccc23)c(=O)n(C)c1=O | -3%[38.3 µM] | 0 | 14% | -32% | 2.8µM* | ?
Clc1ccc(COc2ccccc2-c2ccnc3ncnn23)cc1 | 20% | 0 | 34% | 11µM* | 9% | -2
CCc1cccc(CC)c1NC(=S)NCCc1c(C)[nH]c2ccccc12 | -3% | -1 | 0% | -36% | -2% | -7
COc1ccc(C(=O)Nc2ccccc2C(N)=O)cc1 | 4% | 0 | 9% | 6.3µM* | 8% | ?
CCNc1ccc(Br)cc(C(=O)/C=C/c2ccc3c(c2)OCO3)c1=O | 4% | 0 | -5% | -31% | 7.9µM* | 4
Nc1nc(-c2ccc(Oc3ccccc3)cc2)cs1 | 9% | 0 | 1% | 11µM* | 20% | -25
CC(=O)Nc1ccc(NC(=O)COc2ccc(Br)cc2C)cc1 | 10% | -5 | 8%[57.1 µM] | -11% | 10% | 1
Fc1ccc(-c2nnc(Cc3nnc(-c4ccc(F)cc4)o3)o2)cc1 | 0% | -2 | 3% | 1% | 21% | -3
O=C(CCc1ccccc1)Nc1ccc2c(c1)OCCO2 | 8% | 2 | -7%[57.1 µM] | 11µM* | 19%[57.1 µM] | -8
O=C(Nc1ccc2c(c1)OCCO2)NC12CC3CC(CC(C3)C1)C2 | 6% | 1 | 0% | 3.5µM* | 7% | 7
CC1(C)CC(=O)C2=C(C1)N(c1cccnc1)C(N)=C(C#N)C2c1cccs1 (configuration not stated) | 3% | 2 | -3% | -21% | ? | 6
Cc1ccsc1/C=N/N=C/c1sccc1C | 0% | 0 | 9%[2.29 µM] | 2.2µM* | 37% | 11
Cc1ccc(CSc2nc(=O)c3c(C)cc(C)nc3n2C2CC2)cc1 | 6% | · | 4%[57.1 µM] | · | 13%[57.1 µM] | ·
COC(=O)c1ccc(/C=C(\C#N)c2nc3ccccc3s2)cc1 | 10% | 0 | 7%[57.1 µM] | -4% | 6%[57.1 µM] | -8
SMILES | IDH1 R132H inh | IL2 activator | TrxR1 substrate | BRCA1 expr act | TrxR1 inh | Giardia kill
Cn1cccc1C(=O)N/N=C/c1c(Cl)cccc1Cl | 9% | 4 | 13%[57.1 µM] | 6.3µM* | 17%[57.1 µM] | 2
COc1ccc(S(=O)(=O)Nc2ccc3c(c2)CCCN3S(=O)(=O)c2ccc(C)cc2)cc1F | -4% | · | 3%[57.1 µM] | · | 13%[57.1 µM] | ·
COc1cccc(C(=O)NC(=O)Nc2cc(C)on2)c1 | 4% | -1 | 1% | 7.9µM* | 18%[57.1 µM] | 5
Cc1ccc(N2C(=O)CSCC2=O)cc1 | 3% | 0 | -4% | 0% | -6% | -11
Cc1ccc(CONC(=O)c2ccccc2)cc1 | -2% | -2 | 5% | 2.2µM* | 9% | 15
CCOc1ccccc1N1C(=O)CC(Sc2n[nH]c(-c3ccccc3)n2)C1=O (configuration not stated) | 15% | -2 | 7%[57.1 µM] | -26% | 1µM* | 5
CCCCNC(=O)c1cnc2sc(N3CCCCCC3)nn2c1=O | 17% | · | 25%[57.1 µM] | · | -4%[57.1 µM] | ·
O=C(NCc1ccccn1)Nc1ccc(Br)cc1 | -6% | 3 | 0% | 32% | 20% | 6
O=Cc1ccc(OCc2ccc3c(c2)OCO3)cc1 | 5% | 1 | 0% | 2.8µM* | 26% | 21
COc1cc(OC)cc(C(=O)Nc2ccc3nc(N4CCCCC4)cc(C)c3c2)c1 | -12% | · | 0% | · | 3% | ·
O=C(/C=C/c1ccc(OCCCF)cc1)N1CCOCC1 | -12% | -1 | -3% | 10µM* | 11% | -5
O=C(CSc1ccc(-c2ccco2)nn1)c1ccc(F)cc1 | 9% | -4 | -4% | 29% | 8.9µM* | -6
Cc1cc(/C=C2\C=Cc3ccccc32)cc(C)c1[N+](=O)[O-] | · | · | -5% | -44% | 20µM* | ·
Cc1ccccc1NC(=O)CSc1nnc(-c2ccco2)c(-c2ccco2)n1 | -6% | 0 | 0% | -5% | 2.5µM* | 7
O=C1OC(CN(Cc2ccccc2)Cc2ccccc2)CN1N=Cc1ccc([N+](=O)[O-])o1 (configuration not stated) | 1% | -1 | -15% | -38% | 56µM* | -94*
O=C(NC(=S)Nc1ccccc1)c1ccc(Br)o1 | -7% | 0 | -1% | 65% | -15% | 0
COc1ccc(OC)c(/C=C/c2nc3ccccc3[nH]c2=O)c1 | 0% | 139* | 2% | -45% | 8% | 8
CCOc1ccc(-n2cc(-c3ccccc3)c3c(NC4CCCCC4)ncnc32)cc1 | 4% | · | -7%[57.1 µM] | · | -13%[57.1 µM] | ·
CCOc1ccccc1-c1nnc(SCc2ccc(Cl)cc2)o1 | 17% | · | 2% | 7% | 19% | ·
COc1cc(-c2nc3ccc(C)cn3c2Nc2ccc(Cl)cc2)ccc1O | -12% | · | 107% | · | -3% | ·
Cc1ccc(C(=O)Nc2c(-c3ccccc3)nc3ccccn23)cc1C | 0% | · | 5% | -7% | 15% | ·

Screening data: PubChem BioAssay, National Center for Advancing Translational Sciences (NCATS)
